Reference: PubChem BioAssay (EPA / NIEHS)
Results filed as inconclusive are left out. The source made the active and inactive calls. How the source made its calls: active means hit-call score of the fitted dose curve at least 0.9, where 1 is the maximum; inconclusive means response in the unintended direction; inactive means score below 0.9.

Columns and labels:
[1] = TOX21_p53_BLA_p2_viability: Viability Assessment in the Tox21 HCT-116 p53 Agonism Beta-lactamase Assay, Phase 2 (AID 2283591);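 further: compound exposure lasted 16 h at 37 °C; actives lower the ATP signal meaning cytotoxicity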
Outline: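 HCT116 p53-bla cells, 4000/well, dosed after 5 h plating (217-fold dilution of DMSO stocks) and incubated 16 h at 37C. Viability taken as cellular ATP by CellTiter-Glo luminescence after 30 min RT; signal loss marks cytotoxicity.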

[2] = target: Cellular tumor antigen p53 (Homo sapiens) (UniProt P04637); assay: TOX21_p53_BLA_p2_ratio: Tox21 HCT-116 p53 Agonism Beta-lactamase Assay, Ratio, Phase 2 (AID 2283592)
Outline: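 Ratio endpoint: beta-lactamase cleavage of CCF4-AM, blue (460 nm) over green (530 nm). HCT116 reporter line; 16 h treatment, 37C; substrate 2 h RT.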

[3] = TOX21_p53_BLA_p3_viability: Viability Assessment in the Tox21 HCT-116 p53 Agonism Beta-lactamase Assay, Phase 3 (AID 2283593);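 further: cells exposed to compound for 16 h before reading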
Outline: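 HCT116 cells, 4000/well, dosed 5 h after plating by pin transfer (217-fold dilution from DMSO stock) and incubated 16 h at 37C, 5% CO2. Viability read as ATP luminescence with CellTiter-Glo after 30 min at room temperature.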

[4] = target: Cellular tumor antigen p53 (Homo sapiens) (UniProt P04637); assay: TOX21_p53_BLA_p3_ratio: Tox21 HCT-116 p53 Agonism Beta-lactamase Assay, Ratio, Phase 3 (AID 2283596)
Outline: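 Cells were seeded at 4000/well, rested 5 h at 37C, then dosed with DMSO compound solutions (217-fold dilution) for 16 h. CCF4-AM substrate was loaded for 2 h at room temperature, and the 460/530 nm emission ratio was fitted for gain of signal versus DMSO.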

[5] = TOX21_p53_BLA_p4_viability: Viability Assessment in the Tox21 HCT-116 p53 Agonism Beta-lactamase Assay, Phase 4 (AID 2283597);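 further: hits lower the luminescence signal meaning cytotoxicity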
Outline: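 Cytotoxicity was inferred from loss of CellTiter-Glo luminescence. HCT116 cells had been dosed with compounds after 5 h plating, incubated 16 h at 37C and 5% CO2, and exposed to the CCF4-AM substrate for 2 h.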

[6] = target: Cellular tumor antigen p53 (Homo sapiens) (UniProt P04637); assay: TOX21_p53_BLA_p5_ratio: Tox21 HCT-116 p53 Agonism Beta-lactamase Assay, Ratio, Phase 5 (AID 2283599)
Outline: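 HCT-116 p53-bla cells (4000/well) plated 5 h, dosed with compound (217-fold DMSO dilution) for 16 h at 37 C; CCF4-AM substrate 2 h at room temperature. Activity is the 460/530 nm emission ratio (405 nm excitation), fitted in gain-of-signal direction versus DMSO.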

[7] = TOX21_p53_BLA_p5_viability: Viability Assessment in the Tox21 HCT-116 p53 Agonism Beta-lactamase Assay, Phase 5 (AID 2283600)
Outline: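 Luciferase-coupled ATP quantitation of cells treated for 16 h (37C, 5% CO2) with test chemicals delivered in DMSO via a 217-fold dilution; 4000 cells/well; reagent incubated 30 min at room temperature before luminescence reading.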

[8] = target: Cellular tumor antigen p53 (Homo sapiens) (UniProt P04637); assay: TOX21_p53_BLA_p4_ratio: Tox21 HCT-116 p53 Agonism Beta-lactamase Assay, Ratio, Phase 4 (AID 2283601)
Outline: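 HCT-116 p53 beta-lactamase reporter cells (4000/well) preincubated 5 h, then compound (217-fold dilution of DMSO stock) for 16 h at 37C. CCF4-AM substrate added 2 h at room temperature; 460/530 nm emission ratio fitted upward versus DMSO.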

Cellular tumor antigen p53 (Homo sapiens), sequence (P04637 whole entry, looked up): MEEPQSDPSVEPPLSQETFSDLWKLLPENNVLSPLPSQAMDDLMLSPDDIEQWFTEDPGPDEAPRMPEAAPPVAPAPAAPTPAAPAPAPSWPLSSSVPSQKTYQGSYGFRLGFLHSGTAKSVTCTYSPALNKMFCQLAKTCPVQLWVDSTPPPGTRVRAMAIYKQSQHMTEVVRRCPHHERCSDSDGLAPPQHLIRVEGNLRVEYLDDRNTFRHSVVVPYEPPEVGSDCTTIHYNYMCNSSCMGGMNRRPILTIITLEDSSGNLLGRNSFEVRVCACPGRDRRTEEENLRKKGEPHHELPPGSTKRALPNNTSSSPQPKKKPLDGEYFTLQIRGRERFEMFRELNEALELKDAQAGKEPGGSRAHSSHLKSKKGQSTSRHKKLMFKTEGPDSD

| Structure (SMILES) | outcome [1] | outcome [2] | outcome [3] | outcome [4] | outcome [5] | outcome [6] | outcome [7] | outcome [8] | AC50 [1] | AC50 [3] | AC50 [4] | AC50 [5] | AC50 [6] | AC50 [7] | AC50 [8] | AC50 [2] |
| --- | --- | --- | --- | --- | --- | --- | --- | --- | --- | --- | --- | --- | --- | --- | --- | --- |
| CN1CC(=O)N/C1=N/C(=O)Nc1cccc(Cl)c1 | inactive | inactive | inactive | inactive | inactive | inactive | inactive | inactive |  |  |  |  |  |  |  |  |
| COCCCC/C(=N\OCCN)c1ccc(C(F)(F)F)cc1 | inactive | inactive | inactive | inactive | inactive | inactive | inactive | inactive |  |  |  |  |  |  |  |  |
| CN1[C@@H](CC(=O)c2ccccc2)CCC[C@H]1C[C@H](O)c1ccccc1 | inactive | inactive | inactive | inactive | inactive | inactive | inactive | inactive |  |  |  |  |  |  |  |  |
| CCCCN(CCCC)c1ccc(C(=O)c2ccccc2C(=O)O)c(O)c1 |  | inactive |  |  |  |  |  |  | 17.2 µM (active) | 23.1 µM (active) | 39.8 µM (active) | 21.2 µM (active) | 52.2 µM (active) | 20.3 µM (active) | 45.5 µM (active) |  |
| CN1[C@@H]2CC[C@H]1CC(OC(=O)C(O)c1ccccc1)C2 (stereo partly specified) | inactive | inactive | inactive | inactive | inactive | inactive | inactive | inactive |  |  |  |  |  |  |  |  |
| C=C1/C(=C\C=C2/CCC[C@]3(C)[C@@H]([C@H](C)CCCC(C)C)CC[C@@H]23)C[C@@H](O)C[C@@H]1O | inactive |  |  |  | inactive | inactive | inactive | inactive |  | 37.1 µM (active) | 40 µM (active) |  |  |  |  | 20.7 µM (active) |
| C=C1/C(=C\C=C2/CCC[C@]3(C)[C@@H]([C@H](C)CCCC(C)(C)O)CC[C@@H]23)C[C@@H](O)C[C@@H]1O |  |  |  |  |  |  |  |  | 19.8 µM (active) | 24.5 µM (active) | 25.4 µM (active) | 13 µM (active) | 27 µM (active) | 21 µM (active) | 26.1 µM (active) | 37.8 µM (active) |
| CC1=C(/C=C/C(C)=C/C=C/C(C)=C/C=C/C=C(C)/C=C/C=C(C)/C=C/C2=C(C)C[C@@H](O)CC2(C)C)C(C)(C)C[C@H](O)C1 |  |  | inactive |  |  |  |  |  | 40.1 µM (active) |  | 33.8 µM (active) | 36.6 µM (active) | 38.8 µM (active) | 43.2 µM (active) | 36.4 µM (active) | 38.8 µM (active) |
| O=C(Oc1cccc2cccnc12)c1ccccc1 | inactive | inactive | inactive | inactive | inactive | inactive | inactive | inactive |  |  |  |  |  |  |  |  |
| CCN(CC)CCOc1ccc(-c2nc3cc(Cl)ccc3s2)cc1 |  | inactive | inactive | inactive |  | inactive | inactive | inactive | 44.8 µM (active) |  |  | 36.3 µM (active) |  |  |  |  |
| Cc1cc(-c2ccc(N=Nc3cc(S(=O)(=O)O)c4ccccc4c3N)c(C)c2)ccc1N=Nc1cc(S(=O)(=O)O)c2ccccc2c1N | inactive |  | inactive |  | inactive | inactive | inactive | inactive |  |  | 12.6 µM (active) |  |  |  |  | 6.5 µM (active) |
| O=S(=O)(O)CC(S)CS (stereo unspecified) | inactive | inactive | inactive | inactive | inactive | inactive | inactive | inactive |  |  |  |  |  |  |  |  |
| c1ccc(OCc2ccc(CCCN3CCOCC3)cc2)cc1 | inactive | inactive | inactive | inactive | inactive | inactive | inactive | inactive |  |  |  |  |  |  |  |  |
| COc1cc(C=C2CCCC(=Cc3ccc(O)c(OC)c3)C2=O)ccc1O |  | inactive |  | inactive |  |  |  | inactive | 15.2 µM (active) | 15.5 µM (active) |  | 27.8 µM (active) | 11.5 µM (active) | 17 µM (active) |  |  |
| CO[C@@H]1[C@@H](O[C@@H]2O[C@H](C)[C@@H](O[C@H]3C[C@@](C)(O)[C@@H](OC(=O)CC(C)C)[C@H](C)O3)[C@H](N(C)C)[C@H]2O)[C@@H](CC=O)C[C@@H](C)C(=O)/C=C/C2OC2C[C@@H](C)OC(=O)C[C@H]1OC(C)=O (stereo partly specified) | inactive | inactive | inactive | inactive | inactive | inactive | inactive | inactive |  |  |  |  |  |  |  |  |
| CC(C)COC(=O)COc1cc(Cl)c(Cl)cc1Cl | inactive | inactive | inactive | inactive | inactive | inactive | inactive | inactive |  |  |  |  |  |  |  |  |

| Structure (SMILES) | outcome [1] | outcome [2] | outcome [3] | outcome [4] | outcome [5] | outcome [6] | outcome [7] | outcome [8] | AC50 [1] | AC50 [3] | AC50 [4] | AC50 [5] | AC50 [6] | AC50 [7] | AC50 [8] | AC50 [2] |
| --- | --- | --- | --- | --- | --- | --- | --- | --- | --- | --- | --- | --- | --- | --- | --- | --- |
| C1CCCC1.C1CCCC1.[Cl][V][Cl] | inactive | inactive | inactive | inactive |  | inactive | inactive | inactive |  |  |  | 40.3 µM (active) |  |  |  |  |
| OCCN1CCN(CCCN2c3ccccc3Sc3ccc(Cl)cc32)CC1 | inactive | inactive | inactive | inactive |  | inactive | inactive | inactive |  |  |  | 15.8 µM (active) |  |  |  |  |
| O[C@@H](c1cc(C(F)(F)F)nc2c(C(F)(F)F)cccc12)[C@H]1CCCCN1 |  |  |  |  |  |  |  |  | 32.7 µM (active) | 34 µM (active) | 43.6 µM (active) | 24.6 µM (active) | 42.9 µM (active) | 22 µM (active) | 39.6 µM (active) | 28.9 µM (active) |
| Nc1c2c(nc3c1CCC3)CCCC2 | inactive | inactive | inactive | inactive | inactive | inactive | inactive | inactive |  |  |  |  |  |  |  |  |
| S=C1NC=NC2N=CNC12 (stereo unspecified) |  |  |  |  |  |  | inactive |  | 2.15 µM (active) | 2.33 µM (active) | 7.71 µM (active) | 2.3 µM (active) | 6.33 µM (active) |  | 8.02 µM (active) | 7.37 µM (active) |
| C=CC(=O)OCC1CC2CC1C1CCC(COC(=O)C=C)C21 (stereo unspecified) |  |  | inactive | inactive |  |  | inactive |  | 65.8 µM (active) |  |  | 64.1 µM (active) | 74.8 µM (active) |  | 53 µM (active) | 55.2 µM (active) |
| CCOC(=O)Oc1c(OC)cc(C(=O)O[C@@H]2C[C@@H]3CN4CCc5c([nH]c6cc(OC)ccc56)[C@H]4C[C@@H]3[C@H](C(=O)OC)[C@H]2OC)cc1OC | inactive | inactive | inactive | inactive | inactive | inactive | inactive | inactive |  |  |  |  |  |  |  |  |
| CCCCCCCCCCn1cc[n+](CCCCCCCCCC)c1C |  |  |  |  |  |  |  |  | 44.2 µM (active) | 46.1 µM (active) | 20.1 µM (active) | 57.5 µM (active) | 74.1 µM (active) | 75.2 µM (active) | 73.6 µM (active) | 18.7 µM (active) |
| CC[C@@]1(O)C(=O)OCc2c1cc1n(c2=O)Cc2cc3c([N+](=O)[O-])cccc3nc2-1 | inactive |  |  |  |  |  | inactive |  |  | 0.685 µM (active) | 0.172 µM (active) | 0.654 µM (active) | 0.166 µM (active) |  | 0.166 µM (active) | 0.124 µM (active) |
| Cc1ccc(-n2nc(C(C)(C)C)cc2NC(=O)Nc2ccc(OCCN3CCOCC3)c3ccccc23)cc1 | inactive | inactive | inactive | inactive | inactive | inactive | inactive | inactive |  |  |  |  |  |  |  |  |
| O=CC=C(c1ccccc1)c1ccccc1 | inactive |  |  | inactive |  | inactive | inactive | inactive |  | 47.3 µM (active) |  | 29.8 µM (active) |  |  |  | 46.4 µM (active) |
| Cc1c(Cl)cccc1Nc1ccccc1C(=O)O |  |  |  |  |  |  | inactive |  | 5.79 µM (active) | 23 µM (active) | 21.1 µM (active) | 10.2 µM (active) | 21.6 µM (active) |  | 17.7 µM (active) | 19.4 µM (active) |
| Nc1cnn([C@@H]2O[C@H](CO)[C@@H](O)[C@H]2O)c(=O)n1 | inactive |  | inactive |  | inactive |  | inactive |  |  |  | 2.28 µM (active) |  | 6.26 µM (active) |  | 1.34 µM (active) | 3.04 µM (active) |
| COc1cc(C(=O)OCCCN2CCCN(CCCOC(=O)c3cc(OC)c(OC)c(OC)c3)CC2)cc(OC)c1OC | inactive | inactive | inactive | inactive | inactive | inactive | inactive | inactive |  |  |  |  |  |  |  |  |
| OC[C@]1(O)OC[C@@H](O)[C@H](O)[C@@H]1O | inactive | inactive | inactive | inactive | inactive | inactive | inactive | inactive |  |  |  |  |  |  |  |  |
| C=CC[C@@H]1/C=C(\C)C[C@H](C)C[C@H](OC)[C@H]2O[C@@](O)(C(=O)C(=O)N3CCCC[C@H]3C(=O)O[C@H](/C(C)=C/[C@@H]3CC[C@@H](O)[C@H](OC)C3)[C@H](C)[C@@H](O)CC1=O)[C@H](C)C[C@@H]2OC |  | inactive | inactive | inactive |  |  |  | inactive | 36.5 µM (active) |  |  | 35.9 µM (active) | 36.8 µM (active) | 40.5 µM (active) |  |  |
